PI5P4K alpha inh = qHTS for Inhibitors of phosphatidylinositol 5-phosphate 4-kinase (PI5P4K); max response, %; AID 652105, 2013; hit rate 1.2% among 330,000; PI5P4Kalpha enzyme, ADP-Glo luminescence, 60 min; hits give low values; active means max response of -50% or lower; inconclusive means between -30% and -50%; inactive means -30% or higher; further: value at the top dose of about 77 µM; on the % scale 0 is the no-effect control and ±100 the full control effect
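qHTS, 1536-well: enzyme/substrate mix, compound by pin tool, 5 microM ATP final; RT 60 min; ADP-Glo reagents 1 (45 min) then 2 (30 min); luminescence.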
USP2a block = qHTS Assay for Inhibitors of Ubiquitin-specific Protease USP2a Using CHOP2 as the Reporter. Ubiquitin carboxyl-terminal hydrolase 2 (Homo sapiens), O75604. USP2 core, Ub-CHOP2 coupled fluorogenic reporter, 485/531. Potency, µM (doses to about 38.3 µM), without a hit: top-dose activity change, negative = inhibition, actives largely listed as inhibitors. hit rate 0.01% among 330,000. AID 463254, 2010;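 further: potency means the concentration at half of the fitted maximal effect; plate controls were DMSO wells for no effect and full inhibition by NEM control for full effect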
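Deubiquitinase activity read as fluorescence (485/531 nm) after Ub-CHOP2 cleavage activates the enterokinase reporter on its substrate; USP2 core 10nM, Ub-CHOP2 and substrate 25nM each, 30min compound preincubation then 60min RT; data normalized to NEM, curves fitted.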
USP1-UAF1 inh = Inhibitors of USP1/UAF1: Primary Screen; hit rate 0.23% among 390,000; Ubiquitin carboxyl-terminal hydrolase 1 (Homo sapiens), O94782; recombinant USP1/UAF1, Ub-Rhodamine cleavage fluorescence; Potency, µM (top dose mostly 57.1 µM), for inactives: at the highest dose activity change, negative = inhibition, hits mostly inhibitors; further: potency means the concentration at half of the fitted maximal effect; on the % scale 0 is the no-effect control and ±100 the full control effect; nearly all actives have a fitted effect of over 60% in size
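High-throughput fluorogenic screen: 1nM USP1/UAF1 complex, Ub-Rho substrate 150nM final, 50mM HEPES pH 7.8 with 0.5mM EDTA, 0.1 mg/ml BSA, 1mM TCEP and 0.01% Tween-20.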
PLK1 PBD block = qHTS for Inhibitors of PLK1-PDB (polo-like kinase 1 - polo-box domain): Primary Screen. hit rate 2.8% among 360,000. Potency, µM, for the others: max response, negative = inhibition, usual class: inhibitors. Serine/threonine-protein kinase PLK1 (Homo sapiens), P53350. Plk1 PBD binding of FITC phosphopeptide, fluorescence polarization; further: potency means the concentration at half of the fitted maximal effect; series mostly up to about 57 µM; on the % scale 0 is the no-effect control and ±100 the full control effect; nearly all actives have a fitted effect of over 65% in size
Target sequence (P53350 whole entry, looked up, the tested form may be a part): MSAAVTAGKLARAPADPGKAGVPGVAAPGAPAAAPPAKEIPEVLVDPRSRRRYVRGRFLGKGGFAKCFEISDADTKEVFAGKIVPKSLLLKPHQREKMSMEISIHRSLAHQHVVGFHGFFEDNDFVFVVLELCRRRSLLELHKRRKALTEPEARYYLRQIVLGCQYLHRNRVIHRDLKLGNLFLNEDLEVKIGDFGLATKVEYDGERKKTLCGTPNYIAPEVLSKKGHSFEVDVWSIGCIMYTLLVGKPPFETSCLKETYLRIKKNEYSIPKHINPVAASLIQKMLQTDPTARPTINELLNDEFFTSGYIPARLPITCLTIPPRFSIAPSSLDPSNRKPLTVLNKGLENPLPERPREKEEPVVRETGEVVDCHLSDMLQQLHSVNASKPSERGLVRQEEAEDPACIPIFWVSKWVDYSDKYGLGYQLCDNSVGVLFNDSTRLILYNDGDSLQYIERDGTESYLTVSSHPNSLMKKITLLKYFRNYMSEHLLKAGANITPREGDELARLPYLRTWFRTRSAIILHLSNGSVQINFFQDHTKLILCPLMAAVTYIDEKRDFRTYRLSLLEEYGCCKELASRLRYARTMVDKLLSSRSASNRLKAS
WRN helicase inh-1 = qHTS for Inhibitors of WRN Helicase | Potency, µM (titrated, usually from 114 µM), without a hit: top-dose activity change, negative = inhibition, most hits filed as inhibitors | Bifunctional 3'-5' exonuclease/ATP-dependent helicase WRN (Homo sapiens), Q14191 | hit rate 0.46% among 360,000 | WRN helicase unwinding, fluorescent forked duplex, kinetic; further: potency means the concentration at half of the fitted maximal effect; on the % scale 0 is the no-effect control and ±100 the full control effect; nearly all actives have a fitted effect of over 55% in size
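Enzyme (20 nM final) and test compound sit together 15 min at room temperature before substrate addition. Substrate is a single-forked duplex oligonucleotide (100 nM) labelled with fluorophore and quencher, with 2 mM ATP; helicase unwinding raises red fluorescence, read kinetically.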
WRN helicase inh-2 = qHTS for Inhibitors of WRN Helicase: Confirmatory Assay for Cherry-picked Compounds. hit rate 63% among 610. shares compounds with WRN helicase inh-1. Potency, µM (top dose mostly 57.1 µM), for inactives: at the highest dose activity, negative = inhibition, actives largely listed as inhibitors. WRN helicase DNA unwinding, fluorescence kinetic; further: potency means the concentration at half of the fitted maximal effect; nearly all actives have a fitted effect of over 65% in size
TO DNA binding = qHTS for Inhibitors of WRN Helicase: Thiazole Orange DNA Binding Counterscreen; shares compounds with WRN helicase inh-1; thiazole orange DNA binding displacement, fluorescence; Potency, µM (series often up to 57.1 µM), inactives show at the top dose activity change, negative = inhibition, hits mostly inhibitors; hit rate 10% among 610;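 further: drop in dye fluorescence marks compound binding to DNA; potency means the concentration at half of the fitted maximal effect; on the % scale 0 is the no-effect control and ±100 the full control effect; nearly all actives have a fitted effect of over 60% in size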
BLM counter = qHTS for Inhibitors of WRN Helicase: BLM Helicase Counterscreen for WRN Inhibitors. Potency, µM (titrated, usually from 57.1 µM), without a hit: at the top dose activity change, negative = inhibition, actives largely listed as inhibitors. hit rate 60% among 610. Recombinant BLM helicase DNA unwinding, red fluorescence. shares compounds with WRN helicase inh-1; further: potency means the concentration at half of the fitted maximal effect; nearly all actives have a fitted effect of over 60% in size
ADP-Glo counter = qHTS for Inhibitors of PI5P4K: ADP-Glo counter assay. shares compounds with PI5P4K alpha inh. ADP-Glo detection counter-screen, luciferase luminescence, no enzyme. Potency, µM (top dose mostly 76.9 µM), for inactives: at the top dose activity change, negative = inhibition, most hits filed as inhibitors. 1,100 tested, under 10 active
TbPYK confirm = qHTS of Trypanosoma Brucei Inhibitors: Confirmatory Assay for Cherry-picked Compounds | shares compounds with PLK1 PBD block | recombinant TbPYK, Kinase-Glo ATP luminescence | Potency, µM (titrated, usually from 76.9 µM), inactives show top-dose activity change, negative = inhibition, most hits filed as inhibitors | hit rate 67% among 890; further: potency means the concentration at half of the fitted maximal effect; on the % scale 0 is the no-effect control and ±100 the full control effect; nearly all actives have a fitted effect of over 70% in size
TbPYK orthogonal = qHTS of Trypanosoma Brucei Inhibitors: Orthogonal Assay for Cherry-picked Compounds | Potency, µM (series often up to 76.9 µM), without a hit: top-dose activity change, negative = inhibition, hits mostly inhibitors | hit rate 62% among 890 | shares compounds with PLK1 PBD block | recombinant TbPYK, ADP-Glo luminescence, 60 min; further: potency means the concentration at half of the fitted maximal effect; on the % scale 0 is the no-effect control and ±100 the full control effect; nearly all actives have a fitted effect of over 75% in size
Numbers without * were called inactive; u = inconclusive; x = no result given; [ ] = remark or other dose. Shown are actives, neighbours in structure and some others; about 3.3% of the full set was active somewhere. Unless noted, the call rests on the fitted dose curve; in most records, active means well fitted curve in the direction sought with a large enough effect; inconclusive means small, poorly fitted or top-dose-only effect, or another doubt; inactive means no such curve, though single readings can be large; an effect the other way counts as inactive or inconclusive.

SMILES	PI5P4K alpha inh	USP2a block	USP1-UAF1 inh	PLK1 PBD block	WRN helicase inh-1	WRN helicase inh-2	TO DNA binding	BLM counter	ADP-Glo counter	TbPYK confirm	TbPYK orthogonal
O=C(O)CC(C(=O)O)N1C(=O)/C(=C/C=C/c2ccco2)SC1=S (stereo unspecified)	-54.7*	u	u	2.38µM*	10µM*	3.83µM*	3.83µM*	4.82µM*	x	u	u
Cc1[nH][nH]c(=O)c1C(c1cc2c(cc1Br)OCO2)c1c(C)[nH][nH]c1=O	-3.4	4.1%	-3.7%	-16.0%	2.2%[57.1 µM]	x	x	x	x	x	x
O=C1C=C(c2ccccc2)C(=O)N1Nc1ccccc1	-16.7	1.4%	-6.3%	8.44µM*	u	-6.0%	-4.1%	-18.8%	x	15.8µM*	25.1µM*
CCOc1ccc(NC(=O)c2cc(=O)[nH]c3ccccc23)cc1	-51.4*	2.8%	-18.8%	-3.6%	5.2%	x	x	x	-5.7%	x	x
CN(C)c1ccc(C(=O)OCC(=O)NC2CCCCCC2)cc1	-0.3	3.7%	-21.9%	-9.9%	2.3%	x	x	x	x	x	x
CC(Oc1ccccc1Cl)C(=O)Nc1ccc(S(=O)(=O)N2CCN(C)CC2)cc1 (stereo unspecified)	-66.6*	x	-8.6%	18.9µM*	31.6µM*	-19.7%	-7.3%	-28.5%	x	u	u
CC(=O)C(=Cc1ccc(-c2ccccc2)cc1)C(=O)c1ccccc1	-0.8	x	x	-15.2%	-8.2%	x	x	x	x	x	x
COc1ccc(CNC(=O)CCC(=O)N2CCSc3ccccc32)cc1	x	x	-3.0%	x	x	x	x	x	x	x	x
CN(c1cccc(NC(=O)c2ccc(N(C)S(=O)(=O)c3ccccc3)cc2)c1)S(C)(=O)=O	-55.5*	-0.6%	-20.0%	11.9µM*	-1.9%[11.6 µM]	x	x	x	-4.4%	x	x
COc1cc(C2C=C(C(=O)O)Nc3ncnn32)ccc1O (stereo unspecified)	x	x	-28.2%	x	x	x	x	x	x	x	x
CC1Cc2cc(S(=O)(=O)N(C)c3ccc(Br)cc3)ccc2N1C(=O)C1CC1 (stereo unspecified)	x	x	-11.1%	x	x	x	x	x	x	x	x
CCC(=O)N1c2ccccc2CC1C(=O)NCc1cc(Br)ccc1OC (stereo unspecified)	x	x	-25.7%	x	x	x	x	x	x	x	x
CN(C)c1ccc(/C=C/c2ccc3ccccc3[n+]2C)cc1	u	0.4%	-15.8%	11.1%	39.8µM*	24.1µM*	27.1µM*	27.1µM*	x	u	1.7%
O=C(Nc1ccc(OCc2cc(=O)n3ccccc3n2)cc1)c1ccccc1Cl	x	x	5.5%	x	x	x	x	x	x	x	x
COc1ccccc1C(=O)Nc1cccc(C(=O)OCc2cc(=O)n3cc(C)sc3n2)c1	x	x	-21.5%	x	x	x	x	x	x	x	x
COC(=O)c1ccc(CCc2cc(O)c(Br)cc2O)cc1	-52.3*	x	-23.2%	u	25.1µM*	-27.4%	-10.9%	u	x	31.6µM*	35.5µM*
Cc1ccc(-c2cc(C(=O)O)c3cc(Br)ccc3n2)o1	-68.8*	1.4%	-23.8%	11.9µM*	35.5µM*	15.2µM*	-10.5%	u	0.1%	11.2µM*	14.1µM*
O=C(CCSCCC(=O)NCc1ccco1)NCc1ccco1	u	0.5%	-23.3%	21.2µM*	13.4µM*	21.5µM*	-12.7%	17.1µM*	x	u	u
COc1n[nH]c(C(=O)Nc2nc3ccccc3s2)c1[N+](=O)[O-]	-53.8*	2.8%	-4.9%	-9.5%	-6.0%[11.6 µM]	x	x	x	1.9%	x	x
CC(C)CCN1C(=O)c2ccccc2CC1(C)C(=O)NC1CCC(C)CC1 (stereo unspecified)	x	x	-20.9%	x	x	x	x	x	x	x	x
Nn1c(SCC(=O)NC(=O)NCc2ccco2)nnc1-c1ccc(OC(F)F)cc1	-66.7*	1.0%	-8.2%	-21.4%	-4.3%[11.6 µM]	x	x	x	-6.0%	x	x
CC(C)N(C(=S)NCc1ccccc1)c1ccccc1	-0.1	-1.8%	-20.4%	-11.8%	-4.9%	x	x	x	x	x	x
CCCNC(=O)CSc1nnc(-c2ccco2)n1C	-51.3*	-1.2%	-6.7%	2.67µM*	-2.0%	x	x	x	-3.2%	x	x
COCCN=C1Sc2nc3c(C)cccc3cc2CN1Cc1ccco1	-28.4	-5.1%	-24.0%	u	-14.7%	x	x	x	x	x	x
CCCOc1ccc(CSc2nnc(CCC)n2N)cc1	-6.3	0.2%	3.6%	-11.4%	-32.4%	x	x	x	x	x	x
O=C1OC(c2ccc3ccccc3c2O)(c2ccc3ccccc3c2O)c2ccccc21	-79.4*	x	u	4.74µM*	u	u	24.1µM*	-29.0%	x	12.6µM*	12.6µM*
O=C(CSc1nnc(-c2ccco2)n1Cc1ccccc1)c1ccccc1	1.5	1.3%	-22.1%	-14.4%	-13.4%	x	x	x	x	x	x
O=C(Nc1ccccc1)c1nnsc1S(=O)c1ccc(Cl)cc1 (stereo unspecified)	6.3	0.1%	-17.9%	0.474µM*	22.4µM*	-20.0%	83.6%	-22.3%	x	15.8µM*	14.1µM*

High-throughput results deposited in PubChem BioAssay by National Center for Advancing Translational Sciences (NCATS).
